Drawing on PubChem BioAssay (NCATS), this text covers Potency for 14 compounds.

Inconclusive results are not listed. Calls of active or inactive are those of the source. Calls follow the shape of the dose curve; as a rule, active = well fitted inhibition curve with a large enough effect; inconclusive = small, poorly fitted or top-dose-only effect; inactive = no such curve, though single readings can be large or run the other way.
Potency is read from the fitted curve at half-maximal effect.

The test deals with Zika virus NS2B-NS3 protease (linked). Nature of the test: 384 well plate NINDS AMC confirmatory qHTS for Zika virus inhibitors (AID 1347163). Also: nearly all actives have a fitted effect of over 50% in size. The settings on record: Recombinant NS2B-NS3 protease, Ac-VKTGKR-AMC fluorescence; series mostly up to 100 µM. From the text:
Description: Assay Submitters (PI): Avindra Nath, Ph.D., National Institute of Neurological Disorders and Stroke (NINDS), Bethesda, MD Radhakrishnan Padmanabhan, Ph.D., Georgetown University (GU), Washington D.C. Zika Virus causes congenital defects, including microcephaly and is associated with Guillain-Barre syndrome, eningoencephalitis and myelitis in infected adult. […] Using a target-based approach, we hope to establish a screening paradigm to uncover novel, cell-active NS2B-NS3 protease (Zika Virus) specific inhibitors from NCATS' collection of small molecules using qHTS. […] Four assay panel was created to identify potential Zika Virus inhibitors. Namely, (1) GU unlinked NS2B-NS3 AMC tagged protease qHTS, (2) GU unlinked NS2B-NS3 Rhodamine tagged protease qHTS, (3) NINDS linked NS2B-NS3 AMC tagged protease qHTS, (4) NINDS linked NS2B-NS3 Rhodamine tagged protease qHTS. Active compounds are validated using a secondary assay in 384 well plate format. Early Translation Branch (ETB) National Center for Advancing Translational Sciences (NCATS), Rockville, MD National Institute of Health (NIH), Bethesda, Maryland
384-well NINDS AMC Assay The protease was diluted to 7.5 nM, 40.9 nM, or 82 nM in assay buffer and dispensed into a 96-well PCR plate (Applied Biosystems); 20 or 22 microL was transferred to a black 384-well assay plate (final protease concentration of 5 nM, 30 nM, or 60 nM, respectively). Compounds (3 microL, 1 microM - 10 mM, DMSO) were diluted and transferred to the assay plate (final concentrations ranged from 100 nM to 1 mM). Compounds were incubated with protease for ~15 minutes. The substrate, Ac-VKTGKR-AMC (Genscript), was dissolved in DMSO to a concentration of 6 mM and further diluted into assay buffer to a working concentration of 180 microM, then dispensed into a 384-well preparation plate (Eppendorf). A multichannel repeat pipettor was used to add 3 or 5 microL of substrate to the assay plate to give a final concentration of 30 microM. The plate was incubated in the dark at room temperature. After 25 minutes, the fluorescence intensity (excitation: 355 nm, emission: 460 nm) was measured and normalized to no-enzyme and no-inhibitor controls. Aprotinin39 (VWR) was used as an intraplate control.
In the case of `Oc1cccc(-c2c3nc(c(-c4cccc(O)c4)c4ccc([nH]4)c(-c4cccc(O)c4)c4nc(c(-c5cccc(O)c5)c5ccc2[nH]5)CC4)C=C3)c1`, the Potency was 3.16 µM (active).

Regarding `O=C(O)c1ccc(S(=O)(=O)N(Cc2ccc(OC(F)(F)F)cc2)c2ncc(C(F)(F)F)cc2Cl)cc1`, the Potency is 2.51 µM (active).

Take `O=C(Nc1ccc(/C=C/c2ccc(NC(=O)c3cc(S(=O)(=O)O)c4cccnc4c3O)cc2S(=O)(=O)O)c(S(=O)(=O)O)c1)c1cc(S(=O)(=O)O)c2cccnc2c1O`: the Potency is 44.7 µM (active).

With `O=C(Nc1ccc(-c2ccc(Cl)c(Cl)c2)cc1)C1=C(O)c2ccccc2S(=O)(=O)N1`, the Potency result is “inactive”.

Consider `CC(O)(C(=O)O)C1CCC2(C)C1CCC1(C)C2CCC2C3(C)CCC(O)C(C)(COC4OC(CO)C(O)C(O)C4O)C3CCC21C` (centres undefined), for which the Potency is 39.8 µM (active).

For the compound `CC#C[C@@H](CC(=O)O)c1ccc(OCc2cccc(-c3ccc(C(F)(F)F)cc3)c2)cc1`, the Potency entry was “inactive”.

In the case of `CC#C[C@@H](CC(=O)O)c1ccc(OCc2ccc(CN3CCC4(C=Cc5ccccc54)CC3)s2)cc1`, the Potency was 5.01 µM (active).

Take `O=C(O)c1ccc(N2C(=O)/C(=C/c3ccc(-c4ccc([N+](=O)[O-])cc4)o3)C=C2c2ccccc2)cc1`: the Potency is 22.4 µM (active).

Consider `COc1ccc(-c2ccccc2)cc1NS(=O)(=O)c1cc(Cl)cc(Cl)c1O`, for which the Potency was 4.47 µM (active).

In the case of `O=C(O)c1cccc(-c2ccc(-c3cn(C(=O)N4CCCCC4Cc4ccccc4)nn3)cc2)c1` (centres undefined), the Potency entry was “inactive”.

Regarding `O=C(O)c1cc(N(Cc2ccc(C3CCCCC3)cc2)C(=O)c2ccc(Oc3ccccc3)cc2)ccc1O`, the Potency is 1.41 µM (active).

Take `CC(C)(C)Sc1c(CC(C)(C)C(=O)O)n(Cc2ccc(Cl)cc2)c2ccc(OCc3ccc4ccccc4n3)cc12`: the Potency is 14.1 µM (active).

Take `Cc1noc(-c2ccc(-c3ccc(CC(=O)O)cc3)cc2)c1NC(=O)O[C@H](C)c1ccccc1Cl`: the Potency was 20 µM (active).

Regarding `N#Cc1ccc(N2N=C3c4ccc(C(=O)O)cc4CC[C@@H]3[C@@H]2C2CCCC2)cc1Cl`, the Potency result was “inactive”.
